# Source: ChEMBL document CHEMBL3988442, “University of Dundee, Small-Polar-MMV Screening Library” (2021)
# For some assays here: Results with a measured potency or affinity are listed apart.
# Legend:
# Set-up in all cases: scale not given: direction of the effect not stated beside the values
# [1] = target: Protein translocase subunit SecA (Escherichia coli (strain K12)) (UniProt P10408); assay: Assay to Identify E. coli SecA ATPase Inhibitors; type: functional; conditions: 30 µM
# [2] = target: T1, Ubiquitin-activating enzyme e1, putative (Leishmania donovani (strain BPK282A1)) (UniProt E9BSI1); assay: Leishmania donovani Ubiquitin Activating Enzyme (LdE1); type: functional; conditions: 30 µM
# T1 sequence (whole entry): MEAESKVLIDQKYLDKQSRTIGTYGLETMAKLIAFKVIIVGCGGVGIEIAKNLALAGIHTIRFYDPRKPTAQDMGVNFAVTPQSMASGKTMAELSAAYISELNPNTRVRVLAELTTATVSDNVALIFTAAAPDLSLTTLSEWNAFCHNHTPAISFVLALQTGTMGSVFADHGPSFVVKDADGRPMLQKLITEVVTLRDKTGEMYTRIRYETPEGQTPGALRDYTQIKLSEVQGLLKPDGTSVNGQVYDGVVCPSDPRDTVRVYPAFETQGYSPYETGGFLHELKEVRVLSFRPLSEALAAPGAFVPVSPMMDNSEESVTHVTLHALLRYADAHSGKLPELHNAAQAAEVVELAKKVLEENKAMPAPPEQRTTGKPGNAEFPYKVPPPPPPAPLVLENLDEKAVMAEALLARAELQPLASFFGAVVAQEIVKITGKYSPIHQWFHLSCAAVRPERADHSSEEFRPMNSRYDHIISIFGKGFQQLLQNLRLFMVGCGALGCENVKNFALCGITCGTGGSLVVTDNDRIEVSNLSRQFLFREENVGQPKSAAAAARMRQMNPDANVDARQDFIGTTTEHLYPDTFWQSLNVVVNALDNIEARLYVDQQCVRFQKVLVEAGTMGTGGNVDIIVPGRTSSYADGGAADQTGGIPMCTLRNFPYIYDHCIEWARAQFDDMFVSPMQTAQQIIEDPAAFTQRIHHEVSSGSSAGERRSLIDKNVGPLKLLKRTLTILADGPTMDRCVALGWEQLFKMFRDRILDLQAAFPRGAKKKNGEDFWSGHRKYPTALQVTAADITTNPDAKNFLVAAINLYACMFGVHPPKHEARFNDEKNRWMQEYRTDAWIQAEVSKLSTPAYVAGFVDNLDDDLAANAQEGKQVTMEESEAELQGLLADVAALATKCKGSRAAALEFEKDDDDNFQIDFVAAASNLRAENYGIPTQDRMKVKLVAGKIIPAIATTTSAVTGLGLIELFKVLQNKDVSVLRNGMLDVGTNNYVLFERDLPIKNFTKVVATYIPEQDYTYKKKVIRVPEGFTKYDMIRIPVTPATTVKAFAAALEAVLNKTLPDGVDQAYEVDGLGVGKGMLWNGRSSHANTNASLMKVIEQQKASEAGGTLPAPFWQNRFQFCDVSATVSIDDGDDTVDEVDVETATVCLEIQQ
# [3] = target: AMP-activated protein kinase, AMPK (Homo sapiens) (UniProt P54646+O43741+P54619+Q9UGJ0+Q9Y478+Q13131+Q9UGI9); assay: AMP-dependent Kinase enzyme assay. An in vitro enzyme assay that detects ADP turnover that is directly proportional to AMPK activity. This uses naive AMPK that is activated during the assay with MK-8722; type: functional; conditions: 30 µM
# [4] = target: Sialic acid-binding Ig-like lectin 9 (Homo sapiens) (UniProt Q9Y336); assay: Hs-Siglec9 ALPHAscreen SOP 20170721; conditions: 10 µM
# Chain of Sialic acid-binding Ig-like lectin 9 (Homo sapiens) (Q9Y336 whole entry): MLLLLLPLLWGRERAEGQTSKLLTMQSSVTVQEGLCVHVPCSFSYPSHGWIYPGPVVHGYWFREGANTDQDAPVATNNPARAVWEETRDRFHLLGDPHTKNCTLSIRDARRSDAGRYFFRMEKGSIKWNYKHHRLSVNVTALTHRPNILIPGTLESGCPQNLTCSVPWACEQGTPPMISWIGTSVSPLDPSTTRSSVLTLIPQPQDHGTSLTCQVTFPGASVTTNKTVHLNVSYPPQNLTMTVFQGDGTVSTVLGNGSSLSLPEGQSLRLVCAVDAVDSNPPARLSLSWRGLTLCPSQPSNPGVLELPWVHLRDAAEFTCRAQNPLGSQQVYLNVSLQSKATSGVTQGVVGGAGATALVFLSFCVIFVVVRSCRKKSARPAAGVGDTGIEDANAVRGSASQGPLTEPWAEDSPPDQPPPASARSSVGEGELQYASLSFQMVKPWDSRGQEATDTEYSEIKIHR
# [5] = system: Trypanosoma cruzi; assay: Trypanosoma cruzi phosphomannomutase and mannose-1-phosphate guanylyltransferase assay; type: functional; conditions: 10 µM
# [6] = target: T2, Arginase-2, mitochondrial (Homo sapiens) (UniProt P78540); assay: in vitro enzyme assay to detect the production of urea directly proportional to the activity of Arginase II; type: functional; conditions: 33.3 µM; note: in the data most compounds retested in dose-response had high values
# T2 sequence (whole entry): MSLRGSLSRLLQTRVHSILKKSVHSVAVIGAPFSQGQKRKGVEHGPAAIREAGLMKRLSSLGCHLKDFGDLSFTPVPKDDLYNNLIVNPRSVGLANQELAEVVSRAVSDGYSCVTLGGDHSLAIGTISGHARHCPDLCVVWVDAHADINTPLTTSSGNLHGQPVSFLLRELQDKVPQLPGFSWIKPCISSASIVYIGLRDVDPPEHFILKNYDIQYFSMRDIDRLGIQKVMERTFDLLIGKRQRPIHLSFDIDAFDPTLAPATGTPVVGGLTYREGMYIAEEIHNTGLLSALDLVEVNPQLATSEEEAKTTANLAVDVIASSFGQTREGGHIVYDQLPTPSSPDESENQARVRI
# [7] = target: T3, Proteasome subunit beta (Trypanosoma cruzi) (UniProt O96673); assay: Trypanosoma cruzi proteasome chymotrypsin-like activity (TcProtChymo) assay.; note: in the data most compounds retested in dose-response had high values; type: functional; conditions: 9.37 µM
# T3 sequence (whole entry): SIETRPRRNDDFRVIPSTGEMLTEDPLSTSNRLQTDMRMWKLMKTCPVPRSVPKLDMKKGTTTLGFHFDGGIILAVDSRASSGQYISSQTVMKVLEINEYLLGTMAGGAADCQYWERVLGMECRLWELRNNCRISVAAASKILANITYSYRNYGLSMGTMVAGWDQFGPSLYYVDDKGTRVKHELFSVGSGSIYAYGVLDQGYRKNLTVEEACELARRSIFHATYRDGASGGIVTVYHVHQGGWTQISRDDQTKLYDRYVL
# [8] = organism: Homo sapiens; assay: To identify inhibition of the IFN signalling (Jak-Stat) pathway via expression of an eGFP reporter gene under the control of an IFN-stimulated response element (ISRE) containing MxA promoter.; type: functional; conditions: 30 µM
# [9] = target: T4, Tyrosyl-tRNA synthetase, putative (Trypanosoma cruzi (strain CL Brener)) (UniProt Q4DSP6); assay: Trypanosoma cruzi tyrosyl tRNA synthetase (TcYRS) _High Tyrosine SOP; type: functional; conditions: 30 µM; note: in the data most compounds retested in dose-response had high values
# T4 sequence (whole entry): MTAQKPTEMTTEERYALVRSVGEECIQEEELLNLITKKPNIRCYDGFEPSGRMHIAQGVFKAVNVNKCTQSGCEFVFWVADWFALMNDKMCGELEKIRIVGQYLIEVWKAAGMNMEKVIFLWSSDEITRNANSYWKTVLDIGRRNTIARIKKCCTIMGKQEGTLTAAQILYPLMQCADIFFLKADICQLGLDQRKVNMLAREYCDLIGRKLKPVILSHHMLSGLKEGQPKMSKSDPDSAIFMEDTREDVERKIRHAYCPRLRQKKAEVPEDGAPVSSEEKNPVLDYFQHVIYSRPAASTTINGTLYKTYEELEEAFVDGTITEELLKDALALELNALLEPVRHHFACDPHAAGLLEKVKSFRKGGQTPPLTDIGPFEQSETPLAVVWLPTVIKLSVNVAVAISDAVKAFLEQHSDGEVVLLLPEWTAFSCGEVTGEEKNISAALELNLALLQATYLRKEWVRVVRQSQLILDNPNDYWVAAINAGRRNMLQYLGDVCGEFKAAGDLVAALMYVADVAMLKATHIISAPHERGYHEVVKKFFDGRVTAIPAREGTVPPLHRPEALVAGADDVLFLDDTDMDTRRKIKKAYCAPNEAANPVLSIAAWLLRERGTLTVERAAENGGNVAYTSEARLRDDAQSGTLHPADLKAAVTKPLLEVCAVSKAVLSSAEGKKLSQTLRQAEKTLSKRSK
# [10] = target: T4, Tyrosyl-tRNA synthetase, putative (Trypanosoma cruzi (strain CL Brener)); assay: Trypanosoma cruzi tyrosyl tRNA synthetase (TcYRS) SOP; type: functional; conditions: 30 µM
# [11] = target: Chromo domain-containing protein 1 (Saccharomyces cerevisiae (strain ATCC 204508 / S288c) (Baker's yeast)) (UniProt P32657); assay: ScCHD-1 Enzyme Inhibition Assay; type: functional; conditions: 30 µM; note: in the data most compounds retested in dose-response had high values
# Chain of Chromo domain-containing protein 1 (Saccharomyces cerevisiae (strain ATCC 204508 / S288c) (Baker's yeast)) (P32657 whole entry, the tested form may be a part): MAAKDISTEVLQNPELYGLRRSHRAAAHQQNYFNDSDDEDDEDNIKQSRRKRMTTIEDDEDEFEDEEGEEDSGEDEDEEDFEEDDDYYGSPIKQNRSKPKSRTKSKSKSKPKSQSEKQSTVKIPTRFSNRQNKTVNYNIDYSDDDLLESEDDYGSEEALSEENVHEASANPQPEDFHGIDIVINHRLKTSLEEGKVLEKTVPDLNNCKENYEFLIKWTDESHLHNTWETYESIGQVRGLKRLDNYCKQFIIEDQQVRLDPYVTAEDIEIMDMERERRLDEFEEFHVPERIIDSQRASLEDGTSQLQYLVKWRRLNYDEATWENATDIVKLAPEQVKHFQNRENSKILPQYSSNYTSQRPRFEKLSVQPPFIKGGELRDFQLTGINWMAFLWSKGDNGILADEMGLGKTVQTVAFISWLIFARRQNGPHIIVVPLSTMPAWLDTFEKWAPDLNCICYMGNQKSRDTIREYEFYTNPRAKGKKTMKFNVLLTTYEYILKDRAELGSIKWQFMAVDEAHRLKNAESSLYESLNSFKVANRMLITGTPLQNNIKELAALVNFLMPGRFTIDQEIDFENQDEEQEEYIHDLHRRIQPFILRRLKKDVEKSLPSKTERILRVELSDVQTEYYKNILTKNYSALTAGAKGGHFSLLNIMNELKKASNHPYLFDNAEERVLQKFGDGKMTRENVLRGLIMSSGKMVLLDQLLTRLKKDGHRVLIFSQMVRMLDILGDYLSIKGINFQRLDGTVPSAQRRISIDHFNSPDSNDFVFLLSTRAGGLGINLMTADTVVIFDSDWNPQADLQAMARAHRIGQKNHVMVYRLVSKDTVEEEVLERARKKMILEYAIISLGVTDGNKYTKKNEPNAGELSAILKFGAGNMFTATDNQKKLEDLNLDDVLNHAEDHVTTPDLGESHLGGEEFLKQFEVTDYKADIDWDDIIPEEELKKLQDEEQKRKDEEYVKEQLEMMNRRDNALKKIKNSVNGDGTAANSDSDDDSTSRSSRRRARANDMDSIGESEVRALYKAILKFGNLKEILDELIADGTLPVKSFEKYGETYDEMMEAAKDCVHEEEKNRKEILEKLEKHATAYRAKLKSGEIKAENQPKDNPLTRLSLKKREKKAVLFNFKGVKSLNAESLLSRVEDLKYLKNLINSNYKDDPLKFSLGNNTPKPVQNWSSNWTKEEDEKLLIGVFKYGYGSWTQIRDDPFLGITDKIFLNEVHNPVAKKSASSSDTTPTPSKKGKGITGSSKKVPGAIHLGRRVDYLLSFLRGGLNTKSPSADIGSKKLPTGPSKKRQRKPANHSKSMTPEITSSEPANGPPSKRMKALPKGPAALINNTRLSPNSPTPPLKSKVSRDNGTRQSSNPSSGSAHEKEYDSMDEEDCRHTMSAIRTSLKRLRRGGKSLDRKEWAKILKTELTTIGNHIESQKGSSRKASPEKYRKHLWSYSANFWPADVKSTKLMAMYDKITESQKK
# Chain of Protein translocase subunit SecA (Escherichia coli (strain K12)) (P10408 whole entry): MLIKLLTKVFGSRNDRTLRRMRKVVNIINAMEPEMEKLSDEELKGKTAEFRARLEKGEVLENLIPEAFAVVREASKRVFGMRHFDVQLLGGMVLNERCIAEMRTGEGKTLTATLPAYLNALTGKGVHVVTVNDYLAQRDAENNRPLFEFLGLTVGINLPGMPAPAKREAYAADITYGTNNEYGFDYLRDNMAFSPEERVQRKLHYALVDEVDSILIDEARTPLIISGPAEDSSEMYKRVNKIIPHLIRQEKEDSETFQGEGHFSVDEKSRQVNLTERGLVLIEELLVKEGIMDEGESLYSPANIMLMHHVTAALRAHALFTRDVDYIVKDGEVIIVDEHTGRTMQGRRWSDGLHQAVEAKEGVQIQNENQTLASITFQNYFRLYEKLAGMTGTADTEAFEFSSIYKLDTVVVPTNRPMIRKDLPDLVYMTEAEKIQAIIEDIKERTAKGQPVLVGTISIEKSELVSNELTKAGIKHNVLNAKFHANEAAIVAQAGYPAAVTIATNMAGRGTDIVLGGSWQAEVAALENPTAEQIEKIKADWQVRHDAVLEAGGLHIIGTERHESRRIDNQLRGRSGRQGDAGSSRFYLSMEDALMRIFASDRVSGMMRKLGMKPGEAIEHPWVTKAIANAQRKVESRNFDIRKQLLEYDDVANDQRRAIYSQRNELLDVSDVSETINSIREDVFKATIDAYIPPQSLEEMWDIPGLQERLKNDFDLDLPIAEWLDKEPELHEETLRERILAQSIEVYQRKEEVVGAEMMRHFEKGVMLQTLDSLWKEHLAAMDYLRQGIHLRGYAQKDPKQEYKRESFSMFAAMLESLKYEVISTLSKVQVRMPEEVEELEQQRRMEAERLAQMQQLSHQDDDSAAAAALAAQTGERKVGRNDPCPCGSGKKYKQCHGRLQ
Compound,Percent Effect [1] [%],Percent Effect [2] [%],Percent Effect [3] [%],Percent Effect [4] [%],Percent Effect [5] [%],Percent Effect [6] [%],Percent Effect [7] [%],Percent Effect [8] [%],Percent Effect [9] [%],Percent Effect [10] [%],Percent Effect [11] [%]
Cc1cc(N2CCCC2c2cnccn2)ncn1 (configuration not stated),-2.62,6.76,8.11,0.00484,-2.37,0.696,7.02,5.1,8.6,14.3,-2.99
CN(Cc1ccco1)C(=O)C1CSCN1C(=O)c1cccnc1 (configuration not stated),-3.86,0,0.482,1.7,0.467,-3.96,4.65,-7.95,-0.493,1.24,-0.736
CCc1noc(C)c1C(=O)N1CCCC1c1c(C)nn(C)c1OC (configuration not stated),-2.91,-2.53,2.09,2.98,2.36,-3.42,-3.03,-17.3,1.48,1.27,0.826
O=c1cc(CN2CCCC2)nc2n1CCCN(Cc1ccsc1)C2,-0.492,17.3,3.4,2.2,-1.57,-9.68,14.4,-8.49,4.23,7.69,-10.8
Cc1nc(C2CCCN2Cc2nnc(C3CC3)o2)no1 (configuration not stated),-2,2.7,4.19,3.15,-1.21,-0.554,17.2,16.6,9.9,18.3,-3.91
Cc1nc(C)n(CC2CCCN(CCNC(=O)OC(C)(C)C)C2)n1 (configuration not stated),-0.765,2.6,5.46,11.6,1.67,5.26,5.9,9.69,2.86,0,-4.66
Cc1cc(C)n(CC2CCCN2C(=O)c2ccc3c(c2)nnn3C)n1 (configuration not stated),-3.73,8.22,-3.73,-4.94,-2.94,7.27,14.9,-9.03,3.23,7.5,-4.89
Cc1cnc(NC(=O)N2CCCC2)s1,-4.49,2.7,-1.71,2.98,8.5,-0.744,15.4,6.72,1.07,3.7,1.48
CSCCC(CO)NC(=O)c1sc(-c2ccccc2Cl)nc1C (configuration not stated),-3.21,4,7.64,6.5,-5.89,-6.16,11.3,6.86,1.06,7.69,-4
O=C1COC2(COCCN(Cc3cccnc3)C2)CN1c1ccoc1 (configuration not stated),-0.625,5.2,2.84,0.684,-10.6,7.1,4.87,8.52,0,1.28,-1.12
Cc1ccc(F)c(OC2(C(=O)O)CCN(C(=O)N3CCCC3)CC2)c1,0.204,-6.94,5.17,-4.4,-1.65,1.32,2.81,-7.85,2.1,0,2.52
CS(=O)(=O)NCC1CCCCN1C(=O)Nc1cccnc1N1CCCC1 (configuration not stated),-15.1,13.2,-38,3.6,7.89,0,8.92,2.36,5.32,13,-19.9
CN(C(=O)Cn1nc(-c2ccc(F)cc2)oc1=O)C1CCS(=O)(=O)C1 (configuration not stated),0.314,20.8,-6.94,6.92,0.291,0,19.3,13.6,2.1,10.3,-6.7
Cc1nc(CN(C)C2CCN(Cc3nc4ccccc4s3)C2)no1 (configuration not stated),-6.59,5.26,-8.48,14.1,4.95,1.8,3.81,-14.2,10.3,25.9,-8.21
CO[C@@H]1CCN(Cc2cnn(C)c2)[C@@H]2CN(Cc3ccco3)C[C@@H]21,-5.25,4,5.3,4.49,-1.38,-0.528,11.8,-13.9,0,2.56,-0.166
Cc1nccn1-c1cc(CNC(=O)CCNC(=O)C2CCCC2)ccn1,-5.76,21.1,-10,9.11,6.63,-4.68,5.84,5.17,8.37,23.5,-6.78
N#Cc1ccc(F)c(CN2CCCC2Cn2cccn2)c1 (configuration not stated),-4.03,-8.11,-4.51,13.8,1.39,-0.554,-0.359,4.22,4.95,1.22,4.66
CC(C)c1nc(C2CCCN(C(=O)CCn3ccnc3)C2)no1 (configuration not stated),-0.0893,24.3,-7.28,-4.78,1.42,-17.6,16.4,19.3,6.4,18.5,-10.5
CC(C)c1nnc2n1CC(CNCc1ccncc1)CC2 (configuration not stated),-1.84,4.17,-5.62,-8.26,-3.21,2.21,17,-9.1,3.16,-2.56,-2.53
CCOc1nnc(CNC2CCCN(c3ccc(C)nn3)C2)s1 (configuration not stated),-2.75,13.5,-13.2,-9.51,6.89,-8.02,15.1,18.7,5.42,23.5,-2.87
Cc1ccc(CN2CCC[C@]3(C(=O)O)CN(c4ncccn4)C[C@@H]3C2)o1,-3.35,5.33,-3.88,3.31,0.579,-39.6,3.59,-0.723,5.21,-15,-7.67
O=C1CC(N(C(=O)c2ccc3c(c2)CCC3)C2CC2)C(=O)N1 (configuration not stated),-3.91,7.59,-5.04,-3.45,-8.21,4.18,5.98,25.8,-0.493,1.27,-6.63
